Measurements: the supplement of paper PMC4466140

How the values were obtained:
Test in all cases: SPOT peptide array binding signal intensity (averaged, normalized) (arbitrary units (background-subtracted, floor 0; scale differs between SH3 domains)); higher = stronger binding of the SH3 domain to the peptide
[1] = target: AgAbp1
Summary of the method: (§1)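 SH3 domains from four yeast species were expressed as GST fusions in E. coli BL21(DE3) and purified on glutathione Sepharose. Each was incubated at 10 μg/ml overnight at 4°C in TBS-based blocking buffer on cellulose membranes bearing synthetic 15-mer peptides, in which serines replaced cysteines. Bound protein was detected with anti-GST antibody, an HRP anti-mouse secondary and luminol, then imaged and quantified with Genespotter. The binding signal is the normalized, background-subtracted spot intensity averaged over replicates, in arbitrary units that are not the same from one domain to another.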

[2] = target: AgBbc1
Summary of the method: as §1

[3] = target: AgBem1-D1
Summary of the method: as §1

[4] = target: AgBzz1-D1
Summary of the method: as §1

[5] = target: AgBzz1-D2
Summary of the method: as §1

[6] = target: AgCyk3
Summary of the method: as §1

[7] = target: AgFus1
Summary of the method: as §1

[8] = target: AgHof1
Summary of the method: as §1

[9] = target: AgHse1
Summary of the method: as §1

[10] = target: AgLsb1
Summary of the method: as §1

[11] = target: AgLsb4
Summary of the method: as §1

[12] = target: AgMyo5
Summary of the method: as §1

[13] = target: AgNbp2
Summary of the method: as §1

[14] = target: AgRvs167
Summary of the method: as §1

[15] = target: AgSho1
Summary of the method: as §1

[16] = target: AgSla1-D1-D2
Summary of the method: as §1

[17] = target: AgSla1-D3
Summary of the method: as §1

[18] = target: CaAbp1-D1
Summary of the method: as §1

[19] = target: CaAbp1-D2
Summary of the method: as §1

[20] = target: CaBbc1
Summary of the method: as §1

[21] = target: CaBem1-D1
Summary of the method: as §1

[22] = target: CaBzz1-D1
Summary of the method: as §1

[23] = target: CaBzz1-D2
Summary of the method: as §1

[24] = target: CaCyk3
Summary of the method: as §1

[25] = target: CaFus1
Summary of the method: as §1

[26] = target: CaHof1
Summary of the method: as §1

[27] = target: CaHse1
Summary of the method: as §1

[28] = target: CaLsb1
Summary of the method: as §1

[29] = target: CaLsb4
Summary of the method: as §1

[30] = target: CaMyo5
Summary of the method: as §1

[31] = target: CaNbp2
Summary of the method: as §1

[32] = target: CaRvs167
Summary of the method: as §1

[33] = target: CaRvs167-3
Summary of the method: as §1

[34] = target: CaSho1
Summary of the method: as §1

[35] = target: CaSla1-D1-D2
Summary of the method: as §1

[36] = target: CaSla1-D3
Summary of the method: as §1

[37] = target: ScAbp1
Summary of the method: as §1

[38] = target: ScBbc1
Summary of the method: as §1

[39] = target: ScBem1-D1
Summary of the method: as §1

[40] = target: ScBzz1-D1
Summary of the method: as §1

[41] = target: ScBzz1-D2
Summary of the method: as §1

[42] = target: ScCyk3
Summary of the method: as §1

[43] = target: ScFus1
Summary of the method: as §1

[44] = target: ScHof1
Summary of the method: as §1

[45] = target: ScHse1
Summary of the method: as §1

[46] = target: ScLsb1
Summary of the method: as §1

[47] = target: ScLsb2
Summary of the method: as §1

[48] = target: ScLsb3
Summary of the method: as §1

[49] = target: ScLsb4
Summary of the method: as §1

[50] = target: ScMyo3
Summary of the method: as §1

[51] = target: ScMyo5
Summary of the method: as §1

[52] = target: ScNbp2
Summary of the method: as §1

[53] = target: ScPex13
Summary of the method: as §1

[54] = target: ScRvs167
Summary of the method: as §1

[55] = target: ScSho1
Summary of the method: as §1

[56] = target: ScSla1-D1-D2
Summary of the method: as §1

[57] = target: ScSla1-D3
Summary of the method: as §1

[58] = target: SpAbp1-D1
Summary of the method: as §1

[59] = target: SpBbc1
Summary of the method: as §1

[60] = target: SpBzz1-D1
Summary of the method: as §1

[61] = target: SpBzz1-D2
Summary of the method: as §1

[62] = target: SpCyk3
Summary of the method: as §1

[63] = target: SpHof1
Summary of the method: as §1

[64] = target: SpHof1-2
Summary of the method: as §1

[65] = target: SpHof1-3
Summary of the method: as §1

[66] = target: SpHse1
Summary of the method: as §1

[67] = target: SpLsb1
Summary of the method: as §1

[68] = target: SpLsb4
Summary of the method: as §1

[69] = target: SpMyo1
Summary of the method: as §1

[70] = target: SpNbp2
Summary of the method: as §1

[71] = target: SpPex13
Summary of the method: as §1

[72] = target: SpRvs167
Summary of the method: as §1

[73] = target: SpSla1-D1-D2
Summary of the method: as §1

[74] = target: SpSla1-D3
Summary of the method: as §1

Measured: SPOT peptide array binding signal intensity

QTREPNEPPPPSPAM
0.667: [14]
1.5: [4] | [49] | [56]
1: [44]
7.75: [64]
7: [40]
108: [30]
1240: [69]
8: [22]
1.67: [32] | [72]
1580: [51]
0.5: [36] | [46] | [61] | [62]
2: [55] | [71]
1420: [12]
0.25: [26] | [28]
2.5: [8]
1.75: [53]
6.5: [25]
13.5: [48]
1.33: [54]
2210: [50]
4: [5]
0.75: [27]
≤ 0: all other assays above
